Laboratory results: PubChem BioAssay AID1671202 (University of Kansas High Throughput Screening Laboratory, 2021)
Several values for one entry are separate records, joined by “and”; a condition that tells them apart may be missing. Equal entries are not always repeated. The campaign covered roughly 190,000 compounds. About 6,900 (3.6%) were called active. No stated cut-off is given here; in the data, active means inhibition above about 50%; inactive means the rest. What follows is part of a selection rich in actives, with near analogues and random picks from the rest. Some structures have more than one record in an assay (separate samples or runs), and their calls can disagree.

Each compound was assayed against Huntingtin (Homo sapiens) (UniProt P42858) (assay: mutant huntingtin-calmodulin interaction inhibitors – biochemical, AlphaScreen, primary screen (AID 1671202;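 further: 0% = both proteins with DMSO and 100% = one protein alone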)). Conditions: AlphaScreen His-mHTT/GST-CaM binding, luminescence; at 15 µM, stronger effect = higher value.
Huntingtin (Homo sapiens), sequence (P42858 whole entry, looked up, stated change not applied): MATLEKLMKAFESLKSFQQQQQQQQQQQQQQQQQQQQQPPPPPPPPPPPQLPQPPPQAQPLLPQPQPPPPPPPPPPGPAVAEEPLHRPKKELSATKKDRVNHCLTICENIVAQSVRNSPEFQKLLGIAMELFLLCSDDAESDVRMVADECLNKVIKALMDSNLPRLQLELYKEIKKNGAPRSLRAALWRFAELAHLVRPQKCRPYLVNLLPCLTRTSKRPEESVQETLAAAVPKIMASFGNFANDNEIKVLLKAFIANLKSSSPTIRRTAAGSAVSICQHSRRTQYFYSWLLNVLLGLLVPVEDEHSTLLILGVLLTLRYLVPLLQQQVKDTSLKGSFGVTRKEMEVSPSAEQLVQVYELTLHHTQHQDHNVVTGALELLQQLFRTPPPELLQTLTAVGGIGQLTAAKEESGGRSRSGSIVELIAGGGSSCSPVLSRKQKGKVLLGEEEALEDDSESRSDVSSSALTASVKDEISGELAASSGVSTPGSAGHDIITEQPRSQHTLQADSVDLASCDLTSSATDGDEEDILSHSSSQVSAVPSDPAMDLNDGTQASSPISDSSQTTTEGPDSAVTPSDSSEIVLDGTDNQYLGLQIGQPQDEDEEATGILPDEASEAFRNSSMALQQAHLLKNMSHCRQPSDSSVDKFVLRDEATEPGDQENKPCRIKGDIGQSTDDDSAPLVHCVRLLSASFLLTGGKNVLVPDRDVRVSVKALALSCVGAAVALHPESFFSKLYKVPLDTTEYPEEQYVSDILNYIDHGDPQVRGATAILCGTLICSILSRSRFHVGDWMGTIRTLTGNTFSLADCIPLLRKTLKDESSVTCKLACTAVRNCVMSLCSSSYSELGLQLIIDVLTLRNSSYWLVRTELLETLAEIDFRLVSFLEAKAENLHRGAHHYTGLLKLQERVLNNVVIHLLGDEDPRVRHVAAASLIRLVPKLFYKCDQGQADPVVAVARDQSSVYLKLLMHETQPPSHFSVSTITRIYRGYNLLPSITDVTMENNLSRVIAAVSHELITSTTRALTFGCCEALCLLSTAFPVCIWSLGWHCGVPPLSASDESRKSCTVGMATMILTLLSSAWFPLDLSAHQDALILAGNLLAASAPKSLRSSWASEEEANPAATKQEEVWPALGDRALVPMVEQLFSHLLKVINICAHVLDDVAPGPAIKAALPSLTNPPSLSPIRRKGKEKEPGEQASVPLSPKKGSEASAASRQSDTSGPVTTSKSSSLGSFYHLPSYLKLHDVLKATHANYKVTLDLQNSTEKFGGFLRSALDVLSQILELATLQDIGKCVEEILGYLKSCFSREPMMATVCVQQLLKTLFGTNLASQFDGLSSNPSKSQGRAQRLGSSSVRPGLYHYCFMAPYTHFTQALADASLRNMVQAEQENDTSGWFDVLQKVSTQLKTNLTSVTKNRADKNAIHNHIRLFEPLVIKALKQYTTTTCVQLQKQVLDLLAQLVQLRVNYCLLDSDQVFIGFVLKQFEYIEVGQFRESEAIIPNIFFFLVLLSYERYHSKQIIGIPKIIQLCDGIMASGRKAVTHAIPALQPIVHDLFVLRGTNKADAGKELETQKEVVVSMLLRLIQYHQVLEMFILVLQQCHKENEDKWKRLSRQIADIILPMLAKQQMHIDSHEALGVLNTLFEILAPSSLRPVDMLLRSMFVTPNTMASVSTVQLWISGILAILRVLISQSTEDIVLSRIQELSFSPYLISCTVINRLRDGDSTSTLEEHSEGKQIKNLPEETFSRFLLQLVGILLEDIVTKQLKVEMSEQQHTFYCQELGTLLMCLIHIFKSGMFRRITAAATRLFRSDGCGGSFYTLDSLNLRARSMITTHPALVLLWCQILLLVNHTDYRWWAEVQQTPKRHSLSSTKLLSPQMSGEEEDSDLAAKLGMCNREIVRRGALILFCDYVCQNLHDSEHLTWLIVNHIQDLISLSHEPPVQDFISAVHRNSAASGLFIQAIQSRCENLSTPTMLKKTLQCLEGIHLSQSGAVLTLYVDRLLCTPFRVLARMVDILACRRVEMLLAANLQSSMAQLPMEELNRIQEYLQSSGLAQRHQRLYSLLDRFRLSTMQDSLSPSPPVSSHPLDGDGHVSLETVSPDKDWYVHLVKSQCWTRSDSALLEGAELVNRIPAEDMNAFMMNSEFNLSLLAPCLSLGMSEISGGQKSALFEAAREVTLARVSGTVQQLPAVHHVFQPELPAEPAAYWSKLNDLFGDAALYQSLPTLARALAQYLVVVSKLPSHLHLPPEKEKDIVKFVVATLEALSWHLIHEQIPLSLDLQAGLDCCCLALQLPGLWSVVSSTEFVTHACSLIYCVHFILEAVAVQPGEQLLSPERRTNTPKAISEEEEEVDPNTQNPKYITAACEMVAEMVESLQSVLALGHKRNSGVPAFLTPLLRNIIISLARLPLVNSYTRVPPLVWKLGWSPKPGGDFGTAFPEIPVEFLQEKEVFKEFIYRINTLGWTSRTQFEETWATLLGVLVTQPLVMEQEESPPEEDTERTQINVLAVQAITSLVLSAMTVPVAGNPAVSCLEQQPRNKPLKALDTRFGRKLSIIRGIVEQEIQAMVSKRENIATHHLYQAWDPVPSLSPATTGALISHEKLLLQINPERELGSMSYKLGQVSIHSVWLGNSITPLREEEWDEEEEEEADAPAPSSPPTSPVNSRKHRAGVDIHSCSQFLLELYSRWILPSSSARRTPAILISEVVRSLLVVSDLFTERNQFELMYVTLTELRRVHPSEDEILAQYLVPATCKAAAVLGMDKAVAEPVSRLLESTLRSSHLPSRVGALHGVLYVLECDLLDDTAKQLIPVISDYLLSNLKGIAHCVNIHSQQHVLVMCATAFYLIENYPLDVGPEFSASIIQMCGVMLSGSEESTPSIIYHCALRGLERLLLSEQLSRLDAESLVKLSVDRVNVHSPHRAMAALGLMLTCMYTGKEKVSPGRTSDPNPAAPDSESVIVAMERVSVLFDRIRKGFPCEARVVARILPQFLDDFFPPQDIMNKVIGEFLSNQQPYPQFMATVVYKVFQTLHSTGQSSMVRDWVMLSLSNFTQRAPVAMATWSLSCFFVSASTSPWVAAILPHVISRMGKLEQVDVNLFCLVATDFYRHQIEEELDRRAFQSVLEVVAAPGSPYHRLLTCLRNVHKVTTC
In the case of `COc1ccc(NC(=O)c2ccc(OC)c([N+](=O)[O-])c2)cc1Cl`, the inhibition is reported as -0.1% (inactive). `COc1ccc(O)c(C(=O)CC(=O)c2cccc(F)c2)c1` was tested, and the inhibition was 58.1% (active). For `O=C(Nc1ccc(Cl)cc1)c1cc(S(=O)(=O)NCc2ccccc2)ccc1Cl`, the inhibition was 13% (inactive). In the case of `COc1ccc(C2CC(C(F)(F)F)n3ncc(C(=O)NC45CC6CC(CC(C6)C4)C5)c3N2)cc1` (stereo unspecified), the inhibition is reported as 6% (inactive). With `CCc1cccc(NS(=O)(=O)c2ccccc2[N+](=O)[O-])c1` the inhibition was 10.6% (inactive). In the case of `CC1=Nc2c(ccc3cccnc23)C1(C)C`, the inhibition is reported as 66.6% (active) and 14.1% (inactive). With `CC1(C)CC(=O)C2=C(C1)NC1=C(C(=O)c3ccccc31)C2c1ccc(OCc2ccccc2)cc1` (stereo unspecified) the inhibition was 100% (active). For `O=C(NCCN1CCOCC1)Nc1ccccc1F`, the inhibition was -6.5% (inactive). `Nc1nc(-c2cc3cc(Br)cc(Br)c3oc2=O)cs1` was tested, and the inhibition was -7% (inactive). `Cc1ccc2nc(/C(C#N)=C/c3cc(Cl)cc4c3OCOC4)[nH]c2c1` was tested, and the inhibition was -7% (inactive). With `CCn1c(N2CCCC(C(=O)NCc3cccc(C)c3)C2)cc(=O)n(C)c1=O` (stereo unspecified) the inhibition was 7.32% (inactive). With `CSc1ccc(C2C=C(c3ccc(Cl)s3)Nc3ncnn32)cc1` (stereo unspecified) the inhibition was 21% (inactive). With `Cc1cc(C(=O)N2CCOCC2)c2cccc(-c3cccs3)c2n1` the inhibition was -5.8% (inactive). With `Cc1ccc(C(=O)COc2ccccc2Cl)cc1C` the inhibition was -114% (inactive). `O=C1CSC(c2ccc(F)cc2)N1c1ccc(Br)cc1` (stereo unspecified) was tested, and the inhibition was -18% (inactive). `O=C(CC1CCCCC1)N1CCCC(COc2ccc(C(=O)N3CCCCC3)cc2)C1` (stereo unspecified) was tested, and the inhibition was 13.4% (inactive). With `Cc1ccc(NC(=O)NCCC2CCN(S(=O)(=O)c3ccc(F)cc3)CC2)c(C)c1` the inhibition was 42.8% (inactive). With `Cc1ccc(CNC(=O)c2ccnc(N3CCNC(c4ccccc4)C3)c2)cc1` (stereo unspecified) the inhibition was 35.5% (inactive). `C=CCN(CC=C)S(=O)(=O)c1ccc(C(=O)Nc2c(C(N)=O)oc3ccccc23)cc1` was tested, and the inhibition was 15.2% (inactive). In the case of `Cc1ccnc(NC(=O)c2c(O)c3cccc4c3n(c2=O)CCC4)c1`, the inhibition is reported as 4% (inactive). For `COc1ccccc1NC(=O)Nc1nc(CC(=O)N2CCc3ccccc32)cs1`, the inhibition was 14.7% (inactive). With `Cc1nc(C2CCN(C(=O)c3cccc(F)c3)CC2)sc1C(=O)NCc1cccnc1` the inhibition was 9.99% (inactive). With `Cc1ccc2[nH]c3c(c2c1)CCCC3O` (stereo unspecified) the inhibition was 19.3% (inactive). With `COc1cccc(CN2CCOCC2)c1OC` the inhibition was -5.1% (inactive). `CCOc1ccc(/C=C2/N=C(c3ccc(Cl)cc3)OC2=O)cc1OCC` was tested, and the inhibition was -5% (inactive). `COc1ccc(C(=O)N2CCc3cc(OC)c(OC)cc3C2c2ccccc2)cc1OC` (stereo unspecified) was tested, and the inhibition was 83.2% (active). For `O=C(NCc1ccncc1)C1CC(=O)N(Cc2ccccc2F)C1` (stereo unspecified), the inhibition was 3.4% (inactive). For `CCn1cc2c3c(cccc31)CN(C(=O)Nc1cc(C)ccc1OC)CC2`, the inhibition was 60.9% (active). With `CCCCS(=O)(=O)N1CCc2c(nc3cc(-c4ccccc4Cl)[nH]n3c2=O)C1` the inhibition was 21.9% (inactive). In the case of `O=C(Cn1ncn2nc(-c3ccc(Cl)cc3)cc2c1=O)Nc1ccccc1C(F)(F)F`, the inhibition is reported as -7.9% (inactive). With `O=c1cc(-c2ccccc2)sc2ccc(Cl)cc12` the inhibition was 7% (inactive). With `COC(C(=O)Nc1ccc(C(C)=O)cc1)c1ccccc1` (stereo unspecified) the inhibition was -1.7% (inactive). `CCCCN(C)Cc1c(O)ccc2c1OC(=Cc1cc(OC)c(OC)c(OC)c1)C2=O` was tested, and the inhibition was -3.1% (inactive). `O=C(NCCn1ncccc1=O)c1cc(C2CC2)on1` was tested, and the inhibition was -8.3% (inactive). In the case of `COc1cc(OC)c2ccc(=O)oc2c1C(CCN1CCN(c2ccccc2)CC1)c1ccc2c(c1)OCO2` (stereo unspecified), the inhibition is reported as 73.2% (active). With `CCOc1ccc(NC(=O)C2CCC(N3C(=O)c4ccccc4C3=O)CC2)cc1` (stereo unspecified) the inhibition was 2.4% (inactive). `Cc1ccc(C(=O)Nc2ccc(N(C)C)cc2)cc1C` was tested, and the inhibition was 59.4% (active). `Cc1ccc(CN2CCCn3nc(C(=O)NCc4ccccc4Cl)cc3C2=O)cc1` was tested, and the inhibition was -2.01% (inactive). For `Cc1ccn2c(-c3csc(Nc4ccc(N)cc4)n3)c(C)nc2c1`, the inhibition was 64.7% (active). `Cc1c(O)ccc(-c2[nH]ncc2Oc2ccccc2)c1O` was tested, and the inhibition was 54.4% (active) and 53% (active). `COc1ccc(N2C(=O)C3N=NN(Cc4c(F)cccc4Cl)C3C2=O)cc1` (stereo unspecified) was tested, and the inhibition was -2.2% (inactive). For `CCN(CC)c1ncc2c(n1)CCC(C(=O)N(C)c1ccc(C)c(C)c1)C2` (stereo unspecified), the inhibition was 25.8% (inactive). `Cc1cccc2nnc(N3CCC(C(=O)N4CCOCC4)CC3)n12` was tested, and the inhibition was 1.65% (inactive). In the case of `CCCCC[C@H](C)N1C[C@@H](COCc2ccccc2)Oc2cc(N3CC[C@@H](N(C)C)C3)ccc2S1(=O)=O`, the inhibition is reported as 100% (active). `Cc1ccc(CNC(=O)C2CC(=O)N(C3CCCCCCC3)C2)cc1` (stereo unspecified) was tested, and the inhibition was 8.83% (inactive). For `O=C(NCc1ccccn1)C1CN(C(=O)c2ccncc2)CC12CCCCC2` (stereo unspecified), the inhibition was -2.9% (inactive). For `CCCNC(=O)c1nn2c(c1Cl)NC(c1ccc(Cl)cc1)CC2C(F)(F)F` (stereo unspecified), the inhibition was 9% (inactive). In the case of `N#CC1=C2C=CC(O)=CC2OC=C1N` (stereo unspecified), the inhibition is reported as 55.1% (active). With `COc1ccc(OC)c(-c2cc(C(=O)Nc3nc4c(s3)CCCC4)n(C)n2)c1` the inhibition was 16.3% (inactive). For `CC(C)SCC(=O)Nc1nc(CC(=O)O)cs1`, the inhibition was 1.9% (inactive). `COc1ccc2oc(=O)c(-c3csc(Nc4cccc(C(C)=O)c4)n3)cc2c1` was tested, and the inhibition was 2% (inactive). `O=C(O)c1ccccc1C(=O)Nc1cccc2cccnc12` was tested, and the inhibition was 4% (inactive). With `O=C(O)c1ccc(Nc2nc(-c3cccs3)cs2)cc1` the inhibition was 46.2% (inactive). With `O=C(NCc1cccs1)C1CCN(c2nccn3nc(-c4ccccc4)cc23)CC1` the inhibition was 18.6% (inactive). For `Fc1ccc(Nc2ncc3c(n2)CCN(Cc2ccccc2)C3)cc1`, the inhibition was -7.34% (inactive). With `CCCc1cc(=O)[nH]c(SCC(=O)Nc2cc(C(F)(F)F)ccc2Cl)n1` the inhibition was -6.6% (inactive). With `COc1ccc(S(=O)(=O)N2CCC(C(=O)N3CCOCC3)CC2)cc1OC` the inhibition was -0.7% (inactive). In the case of `CCOc1ccccc1/C=C1\N=C(c2ccc([N+](=O)[O-])cc2Cl)OC1=O`, the inhibition is reported as -1% (inactive). `COc1ccc(C2CC(O)(c3ccccc3)Oc3cc(C)cc(C)c32)cc1` (stereo unspecified) was tested, and the inhibition was 77.7% (active). In the case of `CC(C)C[C@@H]1COc2cc(N3CCC[C@@H]3CO)ccc2S(=O)(=O)N1`, the inhibition is reported as -7.7% (inactive). In the case of `COc1ccc(C(=O)Nc2ccc(-n3nncc3-c3ccccc3)cc2)c(OC)c1`, the inhibition is reported as 31% (inactive).
